Results on 9 molecules are retold here after PubChem BioAssay (NCI).

Some test systems named below: HCT-15 colon; SNB-75 CNS; SNB-19 CNS; U251 CNS; PC-3 prostate; SK-MEL-5 melanoma; UACC-62 melanoma; LOX IMVI melanoma; SK-MEL-28 melanoma; SK-MEL-2 melanoma; EKVX NSCLC; SN12C renal; UO-31 renal; TK-10 renal; ACHN renal; A498 renal; CCRF-CEM leukemia; MOLT-4 leukemia; CAKI-1 renal.
Assay in all cases: NCI-60 one-dose screen, 48 h (100 = growth as untreated, 0 = no growth, -100 = all killed)
Holding throughout (details): 10 µM unless noted

Structures are written as SMILES. The panel holds about 83,000 compounds, 20% with a hit somewhere; the sample as a whole holds those more often.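 Values shown are percent growth following 48 h exposure of cells in 96-well plates to a single concentration of compound; below 10 was considered active.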 Unmarked numbers belong to inactive results. Calls of active or inactive are those of the source.

On to `O=C1Nc2ccccc2/C1=N/c1nc(-c2ccc(Cl)cc2)cs1`, for which the growth in the assay on HCT-15 colon was 71.2%; with SNB-75 CNS, 90.8%; in the assay on SNB-19 CNS, 75.1%; with U251 CNS it was 53.8%; in the assay with PC-3 prostate, 35.2%; in the assay with SK-MEL-5 melanoma, 76.7%. Besides, the growth was 61% with UACC-62 melanoma; 68.9% in the assay with LOX IMVI melanoma; 84.4% in the assay with SK-MEL-28 melanoma; 88.2% with SK-MEL-2 melanoma; 60.2% in the assay on EKVX NSCLC; 79.1% in the assay with SN12C renal. Besides, the growth was 52.2% in the assay with UO-31 renal; 87.9% with TK-10 renal; 80.2% in the assay on ACHN renal; 51% with A498 renal; 41% in the assay with CCRF-CEM leukemia; 25% with MOLT-4 leukemia.
In the case of `CC(C)(C)OC(=O)N1CCN(c2ccc(N)cc2)C(=O)C1`, the growth in the assay on HCT-15 colon is 100%; in the assay with SNB-75 CNS, 87%; with SNB-19 CNS, 99.9%; in the assay with U251 CNS, 107%; with PC-3 prostate, 109%; with SK-MEL-5 melanoma, 99.2%. Moreover, the growth in the assay on UACC-62 melanoma is 98.1%; with LOX IMVI melanoma, 99.1%; in the assay with SK-MEL-28 melanoma, 104%; in the assay on SK-MEL-2 melanoma, 111%; in the assay with EKVX NSCLC, 98.6%; with SN12C renal it was 96.2%. Also, the growth is 87.4% in the assay with UO-31 renal; 126% in the assay with TK-10 renal; 103% in the assay on ACHN renal; 98.3% in the assay with CAKI-1 renal; 107% with CCRF-CEM leukemia; 101% in the assay with MOLT-4 leukemia.
Consider `O=C(/C=C/c1ccc[nH]1)c1ccc(-n2ccc(C(F)(F)F)n2)cc1`, for which the growth was 86.6% in the assay with HCT-15 colon; 51.6% in the assay with SNB-75 CNS; 75.5% with SNB-19 CNS; 20% with U251 CNS; 8.84% (active) in the assay with PC-3 prostate; 99.9% in the assay on SK-MEL-5 melanoma. The growth is 90.3% in the assay with UACC-62 melanoma; 97.1% in the assay on LOX IMVI melanoma; 103% in the assay with SK-MEL-28 melanoma; 95% in the assay on SK-MEL-2 melanoma; 79.1% in the assay with EKVX NSCLC; -77.1% (active) in the assay with UO-31 renal. Also, the growth was 103% in the assay on TK-10 renal, 99.5% in the assay on ACHN renal, 93.4% in the assay on CAKI-1 renal and 25.7% in the assay on CCRF-CEM leukemia.
Consider `C=C(C)[C@H]1CC/C(C)=C/CC[C@]2(C)O[C@H]2CC/C(COC(=O)[C@@H](OC(C)=O)[C@H](NC(=O)c2ccccc2)c2ccccc2)=C\[C@@H]1O`, for which the growth was 105% with HCT-15 colon; 72.6% in the assay on SNB-75 CNS; 81.8% in the assay with SNB-19 CNS; 99.2% with U251 CNS; 90.1% with PC-3 prostate; 78.8% in the assay with SK-MEL-5 melanoma. In addition, the growth in the assay on UACC-62 melanoma was 59.3%; in the assay on LOX IMVI melanoma, 93.1%; with SK-MEL-28 melanoma, 104%; with SK-MEL-2 melanoma, 119%; in the assay on EKVX NSCLC, 84.7%; with UO-31 renal, 79.4%. Moreover, the growth in the assay with TK-10 renal was 99.7%; with ACHN renal it was 116%; with CAKI-1 renal it was 89.6%; in the assay on A498 renal, 92.8%; in the assay with MOLT-4 leukemia, 98.2%.
In the case of `NC(=S)N/N=C(\c1ccc(Cl)cc1)C1CC1`, the growth with HCT-15 colon was 84.3%; with SNB-75 CNS it was 83.7%; in the assay with SNB-19 CNS, 104%; with U251 CNS, 92.1%; with PC-3 prostate it was 77.9%; in the assay with SK-MEL-5 melanoma it was 89.1%. In addition, the growth with UACC-62 melanoma was 87.3%; in the assay on LOX IMVI melanoma, 94.2%; in the assay with SK-MEL-28 melanoma it was 98.7%; with SK-MEL-2 melanoma it was 106%; in the assay on EKVX NSCLC it was 69.8%; with SN12C renal, 83%. Also, the growth in the assay on UO-31 renal was 58.7%; in the assay with TK-10 renal it was 102%; in the assay on ACHN renal, 88.4%; in the assay on CAKI-1 renal, 81.1%; with CCRF-CEM leukemia, 63.2%; in the assay on MOLT-4 leukemia, 46.9%.
As to `COc1cccc(CNCCN2C(=O)c3ccc4c5c(ccc(c35)C2=O)C(=O)N(CCNCc2cccc(OC)c2)C4=O)c1`, the growth in the assay on HCT-15 colon is 9.24% (active); in the assay on SNB-75 CNS, 120%; in the assay on SNB-19 CNS, 84.2%; with U251 CNS it was 76.9%; in the assay on PC-3 prostate, 78.9%; with SK-MEL-5 melanoma, 58.8%. Further, the growth in the assay on UACC-62 melanoma was 96.8%; in the assay on LOX IMVI melanoma, 59.4%; in the assay with SK-MEL-28 melanoma, 120%; in the assay on SK-MEL-2 melanoma, 90.4%; with EKVX NSCLC, 121%; in the assay with SN12C renal, 85.7%. For the same molecule, the growth in the assay on UO-31 renal was 60.5%; in the assay with TK-10 renal, 99.6%; with ACHN renal it was 76.4%; with CAKI-1 renal it was 95.5%; in the assay with CCRF-CEM leukemia, -0.889% (active); with MOLT-4 leukemia it was 90.4%.
In the case of `C=C1C(=O)O[C@H]2[C@H]1CC/C(COC(=O)/C=C/c1c[nH]c3ccccc13)=C\CC[C@@]1(C)O[C@@H]21`, the growth is -64.6% (active) in the assay with HCT-15 colon; -53.7% (active) with SNB-75 CNS; -68.8% (active) in the assay with SNB-19 CNS; -98.1% (active) in the assay with U251 CNS; -98.4% (active) in the assay with SK-MEL-5 melanoma; -71.9% (active) in the assay on UACC-62 melanoma. The growth is -97.3% (active) in the assay with LOX IMVI melanoma; -54% (active) with SK-MEL-28 melanoma; -83.7% (active) in the assay on SK-MEL-2 melanoma; -41.4% (active) in the assay with EKVX NSCLC; -54% (active) in the assay with SN12C renal; -100% (active) in the assay with UO-31 renal. The growth is -100% (active) in the assay with ACHN renal, -98.8% (active) with A498 renal, 2.46% (active) with CCRF-CEM leukemia and 5.13% (active) with MOLT-4 leukemia.
As to `CC(C)Sc1nc(NN)c(C#N)c(-c2ccccc2)n1`, the growth in the assay on HCT-15 colon is 96.5%; in the assay with SNB-75 CNS, 92.7%; with SNB-19 CNS it was 95.9%; with U251 CNS it was 100%; with PC-3 prostate, 85.1%; in the assay on SK-MEL-5 melanoma it was 99.7%. Also, the growth is 90.6% in the assay on UACC-62 melanoma; 96.7% with LOX IMVI melanoma; 90.4% in the assay on SK-MEL-28 melanoma; 109% in the assay on SK-MEL-2 melanoma; 94.1% in the assay with EKVX NSCLC; 98.8% with SN12C renal. For the same molecule, the growth with UO-31 renal was 75.9%; in the assay with TK-10 renal it was 107%; in the assay with ACHN renal, 93%; with CAKI-1 renal, 93.6%; with A498 renal, 92.8%; with CCRF-CEM leukemia, 94.3%. For the same molecule, the growth in the assay on MOLT-4 leukemia was 97.4%.
Regarding `COc1cccc(NC(=O)c2cccc(-c3cc(=O)c4c(OC)c(OC)c(OC)cc4o3)c2)c1`, the growth with HCT-15 colon was 54.7%; in the assay with SNB-75 CNS it was 89.8%; with SNB-19 CNS it was 82.5%; with U251 CNS, 62.1%; in the assay with PC-3 prostate it was 57.1%; with SK-MEL-5 melanoma it was 63.9%. The growth in the assay on LOX IMVI melanoma is 49.9%; with SK-MEL-28 melanoma it was 73.4%; with SK-MEL-2 melanoma, 75.7%; in the assay on EKVX NSCLC, 81.3%; in the assay on SN12C renal, 62.3%; in the assay on UO-31 renal, 31.6%. In addition, the growth was 78.8% in the assay on TK-10 renal, 62.5% in the assay on ACHN renal, 74.7% in the assay on CAKI-1 renal and 40.5% in the assay with CCRF-CEM leukemia.
